Records with an inconclusive call do not appear. Unmarked numbers belong to inactive results. Calls of active or inactive are those of the source. The call rests on the fitted dose curve; in most records, active means well fitted curve in the direction sought with a large enough effect in the repeat runs; inconclusive means weak or mixed curves; inactive means no such curve, though single readings can be large; an effect the other way counts as inactive or inconclusive.
Tested on: not listed separately
Experiment: Caspase-3/7 induction in HepG2 cells by small molecules, qHTS cell viability counter screen (AID 1346981); further: nearly all actives have a fitted effect of over 30% in size
Settings: CellTiter-Fluor fluorescence, 17 h; series mostly up to 92.4 µM; activity change, negative = cytotoxicity: at the top concentration
How it was run: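 Treatment of HepG2 cells with DMSO-delivered compounds ran 16 hr at 37 C following a 5-hr pre-incubation of 2,000 cells/well. CellTiter-Fluor fluorescence, read after 1 hr, served as the viability measure in a qHTS format.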
On the % scale 0 is the no-effect control and ±100 the full control effect.

SMILES	activity change, negative = cytotoxicity
CCC(=O)Nc1ccc(O)cc1	-1.57% [at 42.5 µM]
CC(=O)Oc1cc(C(C)C)c(OCCN(C)C)cc1C	0.867% [at 42.5 µM]
O=c1[nH]cnc2c1ncn2[C@@H]1O[C@H](CO)[C@@H](O)[C@H]1O	-0.358% [at 42.5 µM]
N#Cc1ccc(C(c2ccc(C#N)cc2)n2cncn2)cc1	2.98% [at 42.5 µM]
NS(=O)(=O)c1cc(-c2nn[nH]n2)c(NCc2cccs2)cc1Cl	-0.118% [at 42.5 µM]
Cc1c(-c2ccccc2)oc2c(C(=O)OCCN3CCCCC3)cccc2c1=O	1.53% [at 42.5 µM]
OCc1ccccc1O	-8.25% [at 42.5 µM]
C[C@@H]1CN(c2c(F)c(F)c3c(=O)c(C(=O)O)cn(C4CC4)c3c2F)C[C@H](C)N1	0.129% [at 19 µM]
CC(=O)N(CC(O)CN(C(C)=O)c1c(I)c(C(=O)NCC(O)CO)c(I)c(C(=O)NCC(O)CO)c1I)c1c(I)c(C(=O)NCC(O)CO)c(I)c(C(=O)NCC(O)CO)c1I (stereo not given)	5.21% [at 42.5 µM]
CC(C)O	-1.97%
CN1CCN(c2c(F)cc3c(=O)c(C(=O)O)cn(CCF)c3c2F)CC1	0.844% [at 42.5 µM]
CN1CCN(c2c(F)cc3c(=O)c(C(=O)O)cn4c3c2SCC4)CC1	-0.0903% [at 42.5 µM]
O=c1[nH]c(=O)n([C@H]2C[C@H](O)[C@@H](CO)O2)cc1C(F)(F)F	-1.21% [at 42.5 µM]
Cc1nnc(SCC2=C(C(=O)O)N3C(=O)[C@@H](NC(=O)Cn4cnnn4)[C@H]3SC2)s1	3.72% [at 42.5 µM]
CCCCc1ccc2nc(NC(=O)OC)[nH]c2c1	-1.19% [at 42.5 µM]
Oc1ccccc1C=NCc1ccccc1	-2.36% [at 42.5 µM]
NC/C=C/C(=O)O	-0.345% [at 42.5 µM]
COc1ccccc1N1CCN(CCCNc2cc(=O)n(C)c(=O)n2C)CC1	-0.229% [at 42.5 µM]
CS(=O)(=O)c1ccc([C@@H](O)[C@@H](CF)NC(=O)C(Cl)Cl)cc1	1.31% [at 42.5 µM]

SMILES	activity change, negative = cytotoxicity
C=CC(C)(O)CC/C=C(\C)CCC=C(C)C (stereo not given)	-2.66%
Cc1cc(NS(=O)(=O)c2ccc(N)cc2)nc(C)n1	0.451% [at 42.5 µM]
CCC(=O)O[C@]1(C(=O)SCF)[C@H](C)C[C@H]2[C@@H]3C[C@H](F)C4=CC(=O)C=C[C@]4(C)[C@@]3(F)[C@@H](O)C[C@@]21C	11.4% [at 42.5 µM]
CC(C)NC[C@@H](O)COc1cccc2ccccc12	-9.19% [at 42.5 µM]
FC(F)(F)C(F)(F)C(F)(F)C(F)(F)C(F)(F)C(F)(F)C(F)(F)C(F)(F)Br	2.94% [at 42.5 µM]
CCN(CC)CC1CCCCN1CC(=O)N1c2ccccc2C(=O)Nc2cccnc21 (stereo not given)	-2.02% [at 42.5 µM]
CCN[C@H]1CN(CCCOC)S(=O)(=O)c2sc(S(N)(=O)=O)cc21	0.251% [at 42.5 µM]
CCCN(CCC)C(=O)C(CCC(=O)O)NC(=O)c1ccccc1 (stereo not given)	0.447% [at 42.5 µM]
CCCCN1C[C@H](O)[C@@H](O)[C@H](O)[C@H]1CO	-1.85% [at 42.5 µM]
C[C@@H]1CN(c2c(F)c(N)c3c(=O)c(C(=O)O)cn(C4CC4)c3c2F)C[C@H](C)N1	-0.6% [at 19 µM]
COc1ccc(S(=O)(=O)Nc2nnc(CC(C)C)s2)cc1	3.5% [at 42.5 µM]
Cc1c(C(=O)NCCO)[n+](=O)c2ccccc2n1[O-]	-0.0383% [at 42.5 µM]
COc1ccccc1OCC(O)COC(N)=O (stereo not given)	9% [at 42.5 µM]
CC1(C)S[C@@H]2[C@H](NC(=O)C(C(=O)O)c3ccccc3)C(=O)N2[C@H]1C(=O)O (stereo not given in full)	5.96% [at 42.5 µM]
CCN(CC)CCNC(=O)COc1ccc(Cl)cc1	0.234% [at 42.5 µM]
CCOC(=O)[C@H](CCc1ccccc1)N[C@@H](C)C(=O)N1Cc2cc(OC)c(OC)cc2C[C@H]1C(=O)O	-4.38% [at 42.5 µM]
CO[Si](C)(C)OC	0.584%
CO[C@@]1(NC(=O)CSCC#N)C(=O)N2C(C(=O)O)=C(CSc3nnnn3C)CS[C@@H]21	5.67% [at 42.5 µM]
CCOC(=O)c1ccccc1O	4.23% [at 42.5 µM]

Target: Nuclear receptor subfamily 1 group I member 2 (Homo sapiens) (UniProt O75469)
Experiment: Human pregnane X receptor (PXR) small molecule agonists, qHTS assay (AID 1346982); further: nearly all actives have a fitted effect of over 35% in size; further: potency means the concentration at half of the fitted maximal effect
Settings: PXR-Luc HepG2, CYP3A4 luciferase reporter, 24 h; series mostly up to 92.4 µM; activation: at the top concentration
How it was run: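 Stable HepG2 line reporting PXR-mediated CYP3A4 expression via luciferase. Treatment: 24 hr with compounds in DMSO at 37 C. Detection: ONE-Glo luminescence.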

Sequence of Nuclear receptor subfamily 1 group I member 2 (Homo sapiens) (O75469 whole entry, looked up): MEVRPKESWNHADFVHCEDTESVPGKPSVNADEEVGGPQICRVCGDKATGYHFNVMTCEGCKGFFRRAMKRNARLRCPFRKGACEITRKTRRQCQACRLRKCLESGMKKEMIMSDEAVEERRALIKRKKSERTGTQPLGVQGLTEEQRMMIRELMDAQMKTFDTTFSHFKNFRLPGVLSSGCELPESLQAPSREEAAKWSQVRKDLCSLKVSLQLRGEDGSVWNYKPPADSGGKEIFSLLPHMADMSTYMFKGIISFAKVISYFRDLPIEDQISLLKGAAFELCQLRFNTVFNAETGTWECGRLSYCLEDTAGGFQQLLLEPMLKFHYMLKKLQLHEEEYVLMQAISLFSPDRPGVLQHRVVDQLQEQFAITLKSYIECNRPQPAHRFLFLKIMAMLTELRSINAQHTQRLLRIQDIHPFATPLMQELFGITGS

SMILES	activation	Potency
CCC(=O)Nc1ccc(O)cc1	-4.52% [at 42.5 µM]	–
CC(=O)Oc1cc(C(C)C)c(OCCN(C)C)cc1C	-5.28% [at 42.5 µM]	–
O=c1[nH]cnc2c1ncn2[C@@H]1O[C@H](CO)[C@@H](O)[C@H]1O	13.9% [at 42.5 µM]	–
N#Cc1ccc(C(c2ccc(C#N)cc2)n2cncn2)cc1	10.1% [at 42.5 µM]	–
NS(=O)(=O)c1cc(-c2nn[nH]n2)c(NCc2cccs2)cc1Cl	–	13300 nM (active)
Cc1c(-c2ccccc2)oc2c(C(=O)OCCN3CCCCC3)cccc2c1=O	20.8% [at 42.5 µM]	–
OCc1ccccc1O	-7.59% [at 42.5 µM]	–
C[C@@H]1CN(c2c(F)c(F)c3c(=O)c(C(=O)O)cn(C4CC4)c3c2F)C[C@H](C)N1	-4.26% [at 19 µM]	–
CC(=O)N(CC(O)CN(C(C)=O)c1c(I)c(C(=O)NCC(O)CO)c(I)c(C(=O)NCC(O)CO)c1I)c1c(I)c(C(=O)NCC(O)CO)c(I)c(C(=O)NCC(O)CO)c1I (stereo not given)	-3.14% [at 42.5 µM]	–
CC(C)O	0.91%	–
CN1CCN(c2c(F)cc3c(=O)c(C(=O)O)cn(CCF)c3c2F)CC1	-3.38% [at 42.5 µM]	–
CN1CCN(c2c(F)cc3c(=O)c(C(=O)O)cn4c3c2SCC4)CC1	-3.11% [at 42.5 µM]	–
O=c1[nH]c(=O)n([C@H]2C[C@H](O)[C@@H](CO)O2)cc1C(F)(F)F	-6.72% [at 42.5 µM]	–
Cc1nnc(SCC2=C(C(=O)O)N3C(=O)[C@@H](NC(=O)Cn4cnnn4)[C@H]3SC2)s1	-3.24% [at 42.5 µM]	–
CCCCc1ccc2nc(NC(=O)OC)[nH]c2c1	–	2980 nM (active)
Oc1ccccc1C=NCc1ccccc1	-15.4% [at 42.5 µM]	–
NC/C=C/C(=O)O	1.09% [at 42.5 µM]	–
COc1ccccc1N1CCN(CCCNc2cc(=O)n(C)c(=O)n2C)CC1	-1.18% [at 42.5 µM]	–
CS(=O)(=O)c1ccc([C@@H](O)[C@@H](CF)NC(=O)C(Cl)Cl)cc1	-3.79% [at 42.5 µM]	–

SMILES	activation	Potency
C=CC(C)(O)CC/C=C(\C)CCC=C(C)C (stereo not given)	25.3%	–
Cc1cc(NS(=O)(=O)c2ccc(N)cc2)nc(C)n1	-3.99% [at 42.5 µM]	–
CCC(=O)O[C@]1(C(=O)SCF)[C@H](C)C[C@H]2[C@@H]3C[C@H](F)C4=CC(=O)C=C[C@]4(C)[C@@]3(F)[C@@H](O)C[C@@]21C	–	473 nM (active)
FC(F)(F)C(F)(F)C(F)(F)C(F)(F)C(F)(F)C(F)(F)C(F)(F)C(F)(F)Br	6.53% [at 42.5 µM]	–
CCN(CC)CC1CCCCN1CC(=O)N1c2ccccc2C(=O)Nc2cccnc21 (stereo not given)	5.13% [at 42.5 µM]	–
CCN[C@H]1CN(CCCOC)S(=O)(=O)c2sc(S(N)(=O)=O)cc21	-4.62% [at 42.5 µM]	–
CCCN(CCC)C(=O)C(CCC(=O)O)NC(=O)c1ccccc1 (stereo not given)	-5.72% [at 42.5 µM]	–
CCCCN1C[C@H](O)[C@@H](O)[C@H](O)[C@H]1CO	-4.22% [at 42.5 µM]	–
C[C@@H]1CN(c2c(F)c(N)c3c(=O)c(C(=O)O)cn(C4CC4)c3c2F)C[C@H](C)N1	-7.57% [at 19 µM]	–
COc1ccc(S(=O)(=O)Nc2nnc(CC(C)C)s2)cc1	-4.77% [at 42.5 µM]	–
Cc1c(C(=O)NCCO)[n+](=O)c2ccccc2n1[O-]	21.7% [at 42.5 µM]	–
COc1ccccc1OCC(O)COC(N)=O (stereo not given)	-10.5% [at 42.5 µM]	–
CC1(C)S[C@@H]2[C@H](NC(=O)C(C(=O)O)c3ccccc3)C(=O)N2[C@H]1C(=O)O (stereo not given in full)	1.13% [at 42.5 µM]	–
CCN(CC)CCNC(=O)COc1ccc(Cl)cc1	-5.08% [at 42.5 µM]	–
CCOC(=O)[C@H](CCc1ccccc1)N[C@@H](C)C(=O)N1Cc2cc(OC)c(OC)cc2C[C@H]1C(=O)O	11.1% [at 42.5 µM]	–
CO[Si](C)(C)OC	-0.822%	–
CO[C@@]1(NC(=O)CSCC#N)C(=O)N2C(C(=O)O)=C(CSc3nnnn3C)CS[C@@H]21	-2.45% [at 42.5 µM]	–
CCOC(=O)c1ccccc1O	-6.84% [at 42.5 µM]	–

Reference: PubChem BioAssay (Tox21)
